According to PubChem BioAssay (NCI):
Compounds without any hit were thinned out: in the full panel of roughly 79,000, 15% have a hit. The source made the active and inactive calls. Rule as the data show it: active = growth inhibition above about 70%; inactive = the rest.

How the values were obtained:
[1] = NCI Yeast Anticancer Drug Screen. Data for the rad52 strain (AID 147);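 also: 0% = growth of vehicle-treated control cultures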; details: S. cerevisiae rad52 mutant growth inhibition, stronger effect = higher value
Outline: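 Here a repair-compromised yeast strain receives each compound; its growth is then quantified and normalised to vehicle-only controls.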

[2] = NCI Yeast Anticancer Drug Screen. Data for the wt1 strain (AID 149);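 also: 0% = growth of vehicle-treated wt1 cultures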; details: S. cerevisiae wt1 strain (SPY 50644) growth inhibition, stronger effect = higher value
Outline: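 Measured: growth of wt1 yeast under compound versus vehicle treatment, reported as inhibition.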

[3] = NCI Yeast Anticancer Drug Screen. Data for the rad50EPP+ strain (AID 151);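 also: 0% = growth of vehicle-treated control cultures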; details: S. cerevisiae rad50 mutant strain, stronger effect = higher value
Outline: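 Read-out is yeast growth inhibition relative to vehicle; cells used were the rad50EPP+ strain.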

[4] = NCI Yeast Anticancer Drug Screen. Data for the mgt1 strain (AID 153); details: S. cerevisiae mgt1 mutant growth inhibition, stronger effect = higher value
Outline: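 Measured: inhibition of mgt1 yeast growth by compound, normalized to vehicle-treated cultures.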

[5] = NCI Yeast Anticancer Drug Screen. Data for the rad50 strain (AID 155);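 also: 0% = growth of vehicle-only cultures of the same strain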; details: S. cerevisiae rad50 strain growth inhibition, stronger effect = higher value
Outline: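 Growth of the mutant yeast was measured after compound exposure and referenced to vehicle-treated cultures.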

[6] = NCI Yeast Anticancer Drug Screen. Data for the mec2-1 strain (AID 157); details: S. cerevisiae mec2-1 strain, stronger effect = higher value
Outline: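 Using mec2-1 yeast: add compound, measure growth, express inhibition versus vehicle-treated cultures.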

[7] = NCI Yeast Anticancer Drug Screen. Data for the rad14 strain (AID 159);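 also: 0% = growth of vehicle-treated control cultures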; details: S. cerevisiae rad14 strain growth inhibition, stronger effect = higher value
Outline: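 Here, inhibition of yeast growth was measured after compound exposure, using a strain with a genetic defect in DNA damage repair and vehicle-treated cultures as the reference.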

[8] = NCI Yeast Anticancer Drug Screen. Data for the sgs1 mgt1 strain (AID 161);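 also: 0% = growth of cultures given vehicle only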; details: S. cerevisiae sgs1 mgt1 strain, stronger effect = higher value
Outline: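 Growth of a repair-deficient yeast mutant was monitored after compound treatment and expressed as inhibition relative to vehicle-treated cultures.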

[9] = NCI Yeast Anticancer Drug Screen. Data for the CLN2oe strain (AID 163);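 also: 0% = growth of vehicle-only control cultures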; details: S. cerevisiae CLN2oe strain, stronger effect = higher value
Outline: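 Whole-cell yeast growth assay. A strain engineered for altered cell-cycle control received compound, and inhibition relative to vehicle-treated cultures was recorded.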

[10] = NCI Yeast Anticancer Drug Screen. Data for the cln2 rad14 strain (AID 165);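 also: 0% = growth equal to vehicle treated cultures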; details: S. cerevisiae cln2 rad14 strain, stronger effect = higher value
Outline: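 Yeast strain cln2 rad14, bearing defects in cell cycle control and DNA repair, serves as the test system; values reflect growth inhibition compared with vehicle.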

[11] = NCI Yeast Anticancer Drug Screen. Data for the bub3 strain (AID 167); details: S. cerevisiae bub3 mutant strain, stronger effect = higher value
Outline: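 Whole-cell yeast assay. The mutant strain was incubated with compounds, and growth inhibition was determined by comparison with vehicle-treated cells.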

[12] = NCI Yeast Anticancer Drug Screen. Data for the wt2 strain (AID 169);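 also: 0% = growth of vehicle-treated yeast cultures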; details: S. cerevisiae wt2 strain growth inhibition, stronger effect = higher value
Outline: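 Treated yeast vs. vehicle-treated yeast: growth inhibition determined.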

[13] = NCI Yeast Anticancer Drug Screen. Data for the mlh1 strain (AID 171);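 also: 0% = growth of vehicle-treated control cultures of the same strain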; details: S. cerevisiae mlh1 strain growth inhibition, stronger effect = higher value
Outline: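 A yeast strain with a defined genetic lesion serves as the test organism. Cultures receive compound or vehicle, and growth is measured.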

[14] = NCI Yeast Anticancer Drug Screen. Data for the sgs1 strain (AID 173);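 also: 0% = growth of vehicle-only control cultures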; details: S. cerevisiae sgs1 mutant, stronger effect = higher value
Outline: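 A genetically defined yeast mutant is incubated with the test compound, and its growth is compared to that of the same strain given vehicle.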

[15] = NCI Yeast Anticancer Drug Screen. Data for the mlh1 rad18 strain (AID 175); details: S. cerevisiae mlh1 rad18 strain growth inhibition, stronger effect = higher value
Outline: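 Steps: expose repair-defective yeast to compound; measure growth; express inhibition against vehicle-treated controls.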

[16] = NCI Yeast Anticancer Drug Screen. Data for the rad18 strain (AID 177); details: S. cerevisiae rad18 mutant growth inhibition, stronger effect = higher value
Outline: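 Measured value is growth inhibition of a yeast strain bearing a DNA repair alteration, referenced to vehicle-treated cells.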

[17] = at 5.0 µM (retest, dose inferred, filed as 0.5)
[18] = at 50.0 µM (retest, dose inferred, filed as 5.0)

Measured: growth inhibition

NC(=O)NC1C(c2ccccc2)=C1c1ccccc1
active: [1]; at 11.0 µM 71% | [1]; at 33.0 µM 94% | [1]; at 100.0 µM 95% | [3]; at 1.2 µM 74% | [3]; at 3.7 µM 73% | [3]; at 11.0 µM 89% | [3]; at 33.0 µM 96% | [3]; at 100.0 µM 95% | [5]; at 3.7 µM 70% | [5]; at 11.0 µM 84% | [5]; at 33.0 µM 93% | [5]; [18] 79% | [5]; at 50.0 µM 92% | [5]; at 100.0 µM 95% | [7]; at 11.0 µM 73% | [7]; at 33.0 µM 97% | [7]; at 100.0 µM 97% | [14]; at 100.0 µM 84%
inactive: [1]; at 1.2 µM 37% | [1]; at 3.7 µM 58% | [2]; at 1.2 µM -2% | [2]; at 3.7 µM 12% | [2]; at 11.0 µM 26% | [2]; at 33.0 µM 26% | [2]; at 100.0 µM 27% | [4]; at 1.2 µM 0% | [4]; at 3.7 µM -2% | [4]; at 11.0 µM 0% | [4]; at 33.0 µM -3% | [4]; at 100.0 µM 19% | [5]; at 1.2 µM 61% | [5]; [17] -19% | [6]; at 1.2 µM 0% | [6]; at 3.7 µM -1% | [6]; [17] -50% | [6]; at 11.0 µM 6% | [6]; at 33.0 µM 5% | [6]; [18] -36% | [6]; at 50.0 µM 13.2% | [6]; at 100.0 µM 27% | [7]; at 1.2 µM 51% | [7]; at 3.7 µM 58% | [8]; [17] -45% | [8]; [18] -10% | [8]; at 50.0 µM 17.4% | [9]; at 1.2 µM -3% | [9]; at 3.7 µM -3% | [9]; at 11.0 µM -3% | [9]; at 33.0 µM -5% | [9]; at 100.0 µM 30% | [10]; [17] -18% | [10]; [18] 62% | [10]; at 50.0 µM 38% | [11]; at 1.2 µM -1% | [11]; at 3.7 µM -6% | [11]; [17] -73% | [11]; at 11.0 µM -4% | [11]; at 33.0 µM -14% | [11]; [18] -68% | [11]; at 50.0 µM -28.7% | [11]; at 100.0 µM -10% | [12]; at 1.2 µM 13% | [12]; at 3.7 µM 20% | [12]; at 11.0 µM 45% | [12]; at 33.0 µM 53% | [12]; at 100.0 µM 48% | [13]; at 1.2 µM -7% | [13]; at 3.7 µM -4% | [13]; at 11.0 µM 14% | [13]; at 33.0 µM 17% | [13]; at 100.0 µM 51% | [14]; at 1.2 µM 8% | [14]; at 3.7 µM 5% | [14]; at 11.0 µM 44% | [14]; at 33.0 µM 56% | [15]; [17] -104% | [15]; [18] -38% | [15]; at 50.0 µM 44.7% | [16]; at 1.2 µM -7% | [16]; at 3.7 µM 3% | [16]; at 11.0 µM 34% | [16]; at 33.0 µM 38% | [16]; at 100.0 µM 38%

O=C(O)c1ccc2cc(Cl)c3ccccc3c2c1
active: [5]; [18] 93% | [5]; at 50.0 µM 94.9% | [6]; [18] 89% | [6]; at 50.0 µM 94% | [8]; [18] 93% | [8]; at 50.0 µM 93.9% | [10]; [18] 92% | [10]; at 50.0 µM 92.8% | [11]; [18] 86% | [11]; at 50.0 µM 91.4% | [15]; [18] 93% | [15]; at 50.0 µM 94.8%
inactive: [1]; at 1.2 µM 1% | [1]; at 3.7 µM 9% | [1]; at 11.0 µM 28% | [1]; at 33.0 µM 55% | [1]; at 100.0 µM 67% | [2]; at 1.2 µM -4% | [2]; at 3.7 µM 3% | [2]; at 11.0 µM 11% | [2]; at 33.0 µM 30% | [2]; at 100.0 µM 43% | [3]; at 1.2 µM 3% | [3]; at 3.7 µM 9% | [3]; at 11.0 µM 17% | [3]; at 33.0 µM 24% | [3]; at 100.0 µM 21% | [4]; at 1.2 µM -1% | [4]; at 3.7 µM -4% | [4]; at 11.0 µM 15% | [4]; at 33.0 µM 41% | [4]; at 100.0 µM 60% | [5]; at 1.2 µM 2% | [5]; at 3.7 µM 12% | [5]; [17] 23% | [5]; at 11.0 µM 31% | [5]; at 33.0 µM 52% | [5]; at 100.0 µM 67% | [6]; at 1.2 µM -5% | [6]; at 3.7 µM 7% | [6]; [17] 1% | [6]; at 11.0 µM 25% | [6]; at 33.0 µM 44% | [6]; at 100.0 µM 54% | [7]; at 1.2 µM 0% | [7]; at 3.7 µM 7% | [7]; at 11.0 µM 20% | [7]; at 33.0 µM 42% | [7]; at 100.0 µM 58% | [8]; [17] 35% | [9]; at 1.2 µM -10% | [9]; at 3.7 µM -13% | [9]; at 11.0 µM 23% | [9]; at 33.0 µM 41% | [9]; at 100.0 µM 57% | [10]; [17] 30% | [11]; at 1.2 µM -4% | [11]; at 3.7 µM 1% | [11]; [17] 17% | [11]; at 11.0 µM 17% | [11]; at 33.0 µM 31% | [11]; at 100.0 µM 30% | [12]; at 1.2 µM -3% | [12]; at 3.7 µM 0% | [12]; at 11.0 µM 15% | [12]; at 33.0 µM 42% | [12]; at 100.0 µM 56% | [13]; at 1.2 µM 0% | [13]; at 3.7 µM 4% | [13]; at 11.0 µM 26% | [13]; at 33.0 µM 49% | [13]; at 100.0 µM 66% | [14]; at 1.2 µM 0% | [14]; at 3.7 µM 8% | [14]; at 11.0 µM 29% | [14]; at 33.0 µM 53% | [14]; at 100.0 µM 68% | [15]; [17] 58% | [16]; at 1.2 µM 2% | [16]; at 3.7 µM 3% | [16]; at 11.0 µM 19% | [16]; at 33.0 µM 39% | [16]; at 100.0 µM 55%
